Test results as given in the antibiotic and cytotoxicity screens of Wong et al. (2023).
In all, about 39,000 compounds went through this assay and about 1,500 (3.8%) were called active. What follows is part of a selection rich in actives, with near analogues and random picks from the rest.

Test system: HSkMC (human skeletal muscle cells)
Experiment: cytotoxicity call (relative viability < 0.9)
Conditions: 10 µM

Row | SMILES | cytotoxicity call
1 | C/C1=C2/[N]([Co+][OH])[C@H]([C@H](CC(N)=O)[C@@]2(C)CCC(=O)NC[C@@H](C)OP(=O)(O)O[C@H]2[C@@H](O)[C@@H](n3cnc4cc(C)c(C)cc43)O[C@@H]2CO)[C@]2(C)N=C(/C(C)=C3N=C(/C=C4N=C1[C@@H](CCC(N)=O)C/4(C)C)[C@@H](CCC(N)=O)[C@]\3(C)CC(N)=O)[C@@H](CCC(N)=O)[C@]2(C)CC(N)=O | active
2 | CS(=O)(=O)N1CCc2c(-c3cnc(N)nc3)nc(N3CCOCC3)nc21 | active
3 | O=C(Nc1ccc(C(F)(F)F)cc1)Nc1ccc2c(c1)[C@H]1C[C@H](CC(=O)N3CCc4ccccc4C3)O[C@H](CO)[C@H]1O2 | active
4 | Cc1cc(C(=O)Nc2cccc3c2O[C@@H](CN(C)Cc2ccc(Oc4ccccc4)cc2)[C@H](C)CN([C@H](C)CO)C3=O)n(C)n1 | inactive
5 | C[C@@H]1CCCCO[C@@H](CN(C)C(=O)Nc2ccc3c(c2)OCO3)[C@@H](C)CN([C@@H](C)CO)C(=O)c2cc(NC(=O)NC3CCCCC3)ccc2O1 | inactive
6 | C[C@@H]1CN([C@H](C)CO)C(=O)Cc2cc(NC(=O)Nc3ccccc3)ccc2O[C@H]1CN(C)S(=O)(=O)c1cn(C)cn1 | inactive
7 | Nc1cccc(-n2cc(CCC(=O)NO)nn2)c1 | inactive
8 | COc1ccc(CN(C)C[C@@H]2OCCCC[C@H](C)Oc3ccc(NC(=O)Nc4cccc5ccccc45)cc3C(=O)N([C@@H](C)CO)C[C@@H]2C)cc1 | active
9 | C[C@H](CO)N1C[C@H](C)[C@H](CN(C)Cc2ccc(C(F)(F)F)cc2)Oc2ccc(NC(=O)Nc3ccc(F)cc3)cc2CC1=O | active
10 | C[C@@H]1CCCCO[C@@H](CN(C)C(=O)NC2CCCCC2)[C@H](C)CN([C@H](C)CO)C(=O)c2cc(NC(=O)Cc3ccccc3)ccc2O1 | inactive
11 | C[C@H]1CCCCO[C@H](CN(C)C(=O)Nc2cccc3ccccc23)[C@@H](C)CN([C@@H](C)CO)C(=O)c2cc(NS(=O)(=O)c3ccc(F)cc3)ccc2O1 | active
12 | COc1ccc(S(=O)(=O)N(C)C[C@H]2Oc3ncc(C#CC4(O)CCCC4)cc3C(=O)N([C@@H](C)CO)C[C@@H]2C)cc1 | inactive
13 | C[C@H](CO)N1C[C@H](C)[C@H](CN(C)C(=O)Nc2cccc(Cl)c2Cl)OCc2ccccc2-c2c(n(C)c3ccccc23)C1=O | inactive
14 | CC(=N)NCc1cccc(CN)c1 | inactive
15 | C[C@@H]1CCCCO[C@@H](CN(C)C(=O)Nc2ccc(F)cc2)[C@@H](C)CN([C@@H](C)CO)C(=O)c2cc(NC(=O)Cc3ccccc3)ccc2O1 | inactive
16 | Cc1ccc(S(=O)(=O)Nc2ccc3c(c2)C(=O)N([C@@H](C)CO)C[C@@H](C)[C@@H](CN(C)Cc2ccc(C(F)(F)F)cc2)OCCCC[C@H](C)O3)cc1 | inactive
17 | COCc1cn(CC[C@@H]2CC[C@@H](NC(=O)CCN3CCCCC3)[C@@H](CO)O2)nn1 | inactive
18 | O=C(NCC[C@@H]1CC[C@H](NS(=O)(=O)c2cccc(F)c2)[C@H](CO)O1)C1CC1 | inactive
19 | Cn1nnc2c1[C@H](COCC1CC1)CN(C(=O)CS(C)(=O)=O)C2 | inactive
20 | C[C@@H]1CN([C@H](C)CO)C(=O)Cc2cc(NC(=O)Nc3ccc(C(F)(F)F)cc3)ccc2O[C@H]1CN(C)Cc1ccncc1 | inactive
21 | C[C@H](CO)N1C[C@H](C)[C@@H](CN(C)Cc2ccc3c(c2)OCO3)OCCCC[C@H](C)Oc2ccc(NC(=O)Nc3ccc(C(F)(F)F)cc3)cc2C1=O | active
22 | CC(C)NC(=O)N(C)C[C@H]1Oc2c(NC(=O)Nc3ccc4c(c3)OCO4)cccc2C(=O)N([C@H](C)CO)C[C@@H]1C | inactive

Row | SMILES | cytotoxicity call
23 | C[C@@H]1CN([C@H](C)CO)C(=O)c2cc(NS(=O)(=O)c3ccccc3)ccc2O[C@@H]1CN(C)Cc1ccc(Oc2ccccc2)cc1 | active
24 | Cn1cnc(S(=O)(=O)N2C[C@@H](O)COC[C@@H]3O[C@@H](CC(=O)NC4Cc5ccccc5C4)CC[C@H]32)c1 | inactive
25 | Cc1cccnc1[C@H](c1ccc(F)cc1)N(C)C(=O)C1CCN(CCOc2ccc(Cl)cc2Cl)CC1 | active
26 | C[C@H]1CN([C@@H](C)CO)C(=O)c2cccc(NC(=O)Nc3cccc4ccccc34)c2O[C@@H]1CN(C)S(=O)(=O)c1cccs1 | active
27 | COc1ccccc1-c1cnc2c(c1)C(=O)N([C@H](C)CO)C[C@@H](C)[C@H](CN(C)C(=O)c1ccncc1)O2 | inactive
28 | CCCCN(CCCC)CCCOC(=O)c1ccc(N)cc1.O=S(=O)(O)O | inactive
29 | Cc1noc(C)c1S(=O)(=O)Nc1ccc2c(c1)C(=O)N([C@H](C)CO)C[C@@H](C)[C@@H](CN(C)CC1CCCCC1)OCCCC[C@@H](C)O2 | inactive
30 | C[C@@H]1CN([C@@H](C)CO)S(=O)(=O)c2ccc(Br)cc2O[C@H]1CN(C)S(=O)(=O)c1ccccc1 | inactive
31 | O=C(CN1CCOCC1)N[C@H]1CC[C@H](CCNC(=O)C2CCCCC2)O[C@H]1CO | inactive
32 | COc1ccccc1C#Cc1ccc2c(c1)O[C@@H](CN(C)Cc1cccnc1)[C@@H](C)CN([C@@H](C)CO)S2(=O)=O | inactive
33 | CC(C)NC(=O)N(C)C[C@@H]1OCc2cnnn2CCCC(=O)N([C@@H](C)CO)C[C@@H]1C | inactive
34 | C[C@@H]1CN([C@@H](C)CO)S(=O)(=O)c2ccc(C#Cc3ccccc3F)cc2O[C@@H]1CN(C)C(=O)Cc1cccnc1 | inactive
35 | C[C@@H]1CCCCO[C@H](CN(C)Cc2ccc(C(F)(F)F)cc2)[C@H](C)CN([C@@H](C)CO)C(=O)c2cc(NS(=O)(=O)c3ccc(Cl)cc3)ccc2O1 | active
36 | COc1ccc(CN(CCN(C)C)c2ncccn2)cc1.Cl | inactive
37 | Cc1c(C(=O)Nc2ccc(Oc3ccnc4cc(OCC(C)(C)O)ccc34)c(F)c2)c(=O)n(-c2ccccc2)n1C | active
38 | C[C@@H]1CN([C@@H](C)CO)C(=O)c2cc(NS(=O)(=O)c3ccc(F)cc3)ccc2O[C@@H]1CN(C)CC1CC1 | inactive
39 | CC(C)(C)C(=O)OCOP(=O)(OCOC(=O)C(C)(C)C)C(C)(Oc1ccc(O)cc1)P(=O)(OCOC(=O)C(C)(C)C)OCOC(=O)C(C)(C)C | inactive
40 | C[C@H](CO)N1C[C@H](C)[C@H](CN(C)Cc2ccc(Cl)c(Cl)c2)Oc2ccc(NS(=O)(=O)c3ccc(F)cc3)cc2C1=O | inactive
41 | O=C(C[C@@H]1CC[C@H]2[C@@H](COC[C@H](O)CN2C(=O)c2ccccc2)O1)N1CCOCC1 | inactive
42 | C[C@@H]1CN([C@H](C)CO)C(=O)c2cc(NC(=O)Cc3ccccc3)ccc2O[C@@H]1CN(C)Cc1ccc(Oc2ccccc2)cc1 | inactive
43 | O=C(C[C@@H]1CC[C@@H]2[C@H](COC[C@H](O)CN2S(=O)(=O)c2cccc(F)c2)O1)NCCCN1CCOCC1 | inactive
44 | CCc1nc(C(N)=O)c(Nc2ccc(N3CCC(N4CCN(C)CC4)CC3)c(OC)c2)nc1NC1CCOCC1 | inactive

Row | SMILES | cytotoxicity call
45 | COc1ccc2ccccc2c1-c1c(OC)ccc2ccccc12 | inactive
46 | C[C@@H]1CN([C@@H](C)CO)C(=O)c2cc(NC(=O)C3CCCCC3)ccc2O[C@@H](C)CCCCO[C@H]1CN(C)C(=O)Nc1ccccc1 | inactive
47 | C[C@@H]1CN([C@@H](C)CO)C(=O)Cc2cc(NC(=O)Nc3ccc(F)cc3)ccc2O[C@H]1CN(C)C(=O)Nc1ccc(C(F)(F)F)cc1 | inactive
48 | C[C@H](CO)N1C[C@H](C)[C@@H](CN(C)Cc2ccc(Cl)c(Cl)c2)OCCCC[C@H](C)Oc2ccc(NC(=O)CCC(F)(F)F)cc2C1=O | inactive
49 | COc1ccc(-n2cc(C(=O)NO)nn2)cc1 | active
50 | Nc1nc(=O)n([C@@H]2CS[C@H](CO)O2)cc1F | inactive
51 | NC1CCN(C(=O)c2c[nH]c3ccccc23)CC1 | inactive
52 | C[C@@H]1CCCCO[C@@H](CN(C)Cc2ccc(C(=O)O)cc2)[C@@H](C)CN([C@@H](C)CO)C(=O)c2cc(NC(=O)Nc3cccc4ccccc34)ccc2O1 | inactive
53 | C[C@@H]1CN([C@@H](C)CO)C(=O)c2cccc(NS(=O)(=O)c3cn(C)cn3)c2O[C@@H]1CN(C)S(=O)(=O)c1ccccc1 | inactive
54 | C[C@H]1CN([C@@H](C)CO)C(=O)c2c(c3ccccc3n2C)-c2ccccc2CO[C@@H]1CN(C)C(=O)c1cc(Cl)cc(Cl)c1 | inactive
55 | C[C@@H]1CCCCO[C@@H](CN(C)C(=O)C2CCCCC2)[C@@H](C)CN([C@@H](C)CO)C(=O)c2cc(NC(=O)C3CCCCC3)ccc2O1 | inactive
56 | C/C=C/c1ccc2c(c1)O[C@H](CN(C)Cc1ccc(C(=O)O)cc1)[C@H](C)CN([C@@H](C)CO)S2(=O)=O | inactive
57 | C[C@@H]1CN([C@H](C)CO)C(=O)c2cc(NC(=O)Nc3cccc4ccccc34)ccc2O[C@H]1CN(C)Cc1ccc(C(F)(F)F)cc1 | inactive
58 | C[C@@H]1CN([C@@H](C)CO)C(=O)Cc2cc(NC(=O)Nc3ccc(C(F)(F)F)cc3)ccc2O[C@H]1CN(C)Cc1ccc(C(=O)O)cc1 | inactive
59 | [O-][NH2+]N1CCCCC1 | inactive
60 | COc1ccccc1-c1ccc2c(c1)O[C@@H](CN(C)S(=O)(=O)c1ccccc1)[C@H](C)CN([C@@H](C)CO)S2(=O)=O | inactive
61 | COc1ccc(NC(=O)Nc2ccc3c(c2)C(=O)N([C@H](C)CO)C[C@@H](C)[C@H](CN(C)Cc2ccc(C(F)(F)F)cc2)OCCCC[C@@H](C)O3)cc1 | inactive
62 | COC(=O)C[C@H]1CC[C@@H]2[C@H](COC[C@@H](O)CN2S(=O)(=O)c2ccc(F)cc2)O1 | inactive
63 | COc1cc2ncnc(Nc3ccc(F)c(Cl)c3)c2cc1OCCCN1CCOCC1 | inactive
64 | C[C@@H]1CN([C@@H](C)CO)C(=O)c2cccc(NC(=O)Nc3ccc(C(F)(F)F)cc3)c2O[C@@H]1CN(C)Cc1ccc(Cl)c(Cl)c1 | active
65 | Cc1cc(C(=O)Nc2cccc3c2O[C@H](CN(C)Cc2ccc4c(c2)OCO4)[C@@H](C)CN([C@@H](C)CO)C3=O)n(C)n1 | inactive
